High-throughput results: PubChem BioAssay, The Scripps Research Institute Molecular Screening Center
An excerpt weighted towards active compounds, which were near 3.3% of everything screened.
PRMT1 inh: PRMT1 (human) inhibition, primary screen; inhibition, % at 2.79 µM; Q99873; AID 652257; recombinant PRMT1, activity-based probe fluorescence polarization; hit rate 1.3% among 370,000;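 active means inhibition above about 21% made by adding two undisclosed values, limit read from the data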
TLR4-MyD88 BLA: blocks binding of human TLR4 to MyD88 | HeLa CL3-4 TLR4/MyD88 BLA complementation, FRET ratio | inhibition, % at 8.4 µM | hit rate 0.18% among 200,000 | AID 861; in the data active means inhibition above about 25%;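 further: 0% = vehicle and 100% = reference inhibitor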
TLR9-MyD88 block: TLR9-MyD88 interaction inhibition; Q9NR96+Q99836; CHO BLA complementation TLR9-MyD88, CCF4 FRET ratio; hit rate 0.21% among 340,000; AID 504734; inhibition, % at 4.98 µM;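 active means inhibition above the mean over all tested compounds plus 3 SD, cut at about 21% in these data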;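 further: 0% = DMSO only wells and 100% = clavulanate BLA inhibitor control wells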
rCAG RNA binder: binds r(CAG) RNA repeats; r(CAG) RNA repeat, TO-PRO-1 dye displacement fluorescence; inhibition, % at 3 µM; hit rate 1.3% among 370,000; AID 651821;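 active means inhibition above the plate cutoff, the mean of all test compounds on that plate plus 3 SD, cut at about 35% in these data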;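 further: 0% = DMSO alone and 100% = 100 µM mitoxantrone as full dye displacement; higher means more dye released from RNA so lower well fluorescence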
NOD2 RIPK2 PPI: NOD2-RIPK2 protein interaction inhibition | AID 624267 | hit rate 0.38% among 360,000 | O43353 | inhibition, % at 4.98 µM | CHO BLA complementation NOD2-RIPK2, CCF4 ratio; in the data active means inhibition above about 21%;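 further: 0% = vehicle only and 100% = reference blocker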
ABHD5-PLIN5 inh: ABHD5-PLIN5 protein interaction inhibition; Q00G26+Q8WTS1; Split G. princeps luciferase complementation, luminescence, 4 h; inhibition, % at 4 µM; hit rate 0.78% among 360,000; AID 602281;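 active means inhibition above the mean inhibition across every tested compound plus 3 SD, cut at about 22% in these data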;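 further: 0% = DMSO only wells and the 100% control is not disclosed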
PRMT1 inh conf: confirmation of human PRMT1 inhibitors. shares compounds with PRMT1 inh. recombinant His-PRMT1, activity-based probe fluorescence polarization. inhibition, % at 2.79 µM. hit rate 42% among 3,300;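 active means mean inhibition across replicates above the hit cutoff derived for the earlier primary screen, cut at about 22% in these data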
* marks the source's active call; other numbers are inactive results; . = no result given.

SMILES	PRMT1 inh	TLR4-MyD88 BLA	TLR9-MyD88 block	rCAG RNA binder	NOD2 RIPK2 PPI	ABHD5-PLIN5 inh	PRMT1 inh conf
CCC1=NN2C(=N)/C(=C/c3cc(C)n(Cc4ccccc4)c3C)C(=O)N=C2S1	-2	.	-1	16	-5	-4	.
COC(=O)c1ccc2nc(-c3ccco3)c(Cc3ccsc3)n2c1	33*	.	.	26	.	.	37*
C/C(=N\N=C(N)N)c1ccc(Cl)cc1Cl	2	-3	0	12	16	6	.
S=c1[nH]nc(-c2cc(-c3ccco3)[nH]n2)n1-c1ccccc1Cl	41*	-6	-1	25	7	2	12
CN1CC=C(c2ccc(C(F)(F)F)cc2)N(c2ccc(Br)cc2)C1=O	-3	.	.	0	.	.	.
NCCSSCCN	80*	.	-7	-2	-10	-46	31*
N#Cc1c(N)n(CCc2ccc(F)cc2)c2nc3ccccc3nc12	-5	-12	-15	4	-9	-20	.
Cc1cc(C)c2c(N)c(S(=O)c3ccc(C(C)(C)C)cc3)sc2n1 (stereo not given)	33*	13	8	4	-19	-5	2
COc1cc(/C=C/C(=O)O)cc(S(=O)(=O)Nc2ccc3nc(C)sc3c2)c1OC	25*	.	1	18	-2	-4	28*
CCCC(C)c1nnc(NC(=O)c2cc(C(=O)OC)cc([N+](=O)[O-])c2)s1 (stereo not given)	29*	0	1	50*	-3	-7	54*
CCOc1ccc(C(=O)NCC(=O)OC(C)C(=O)NCc2ccco2)cc1OCC (stereo not given)	5	-7	3	1	-7	5	.
COc1cccc2c1C(=O)c1c(O)c3c(c(O)c1C2=O)C[C@@](O)(C(C)=O)C[C@@H]3O[C@H]1C[C@H](N)[C@H](O)[C@H](C)O1	163*	11	7	6	-11	11	169*
Cc1ccc(-c2nc(CS(=O)(=O)CC(=O)Nc3cc(F)ccc3F)c(C)o2)cc1	-1	.	4	1	8	-9	.
COc1ccc(S(=O)(=O)NCc2ccc(C(=O)NCCCN3CC(C)CC(C)C3)cc2)cc1 (stereo not given)	-4	.	5	-5	2	5	.
Nc1ccc(N2CCCC2)c(S(=O)(=O)Nc2cccc(C(F)(F)F)c2)c1	47*	.	-4	18	4	-18	7
Nc1cccc(S(=O)(=O)N2CCCN(S(=O)(=O)c3ccc4c(c3)OCCO4)CC2)c1	0	.	.	.	.	.	.
COC(=O)[C@]12C[C@H](CC(=O)N3CCN(C(=O)C4CC4)CC3)C(=O)N(Cc3ccco3)C1=C[C@H](C1CCCC1)O[C@@H]2C	2	.	.	0	.	.	.
Cc1cccc(NC(=O)C2CC(=O)n3cnnc3S2)c1 (stereo not given)	84*	-6	-5	13	-5	9	60*
COc1ccc2cc(C3CC(c4ccco4)=NN3S(=O)(=O)c3ccccc3)c(Cl)nc2c1 (stereo not given)	29*	-9	8	28	5	-1	2
Cc1cc(C)c(NC(=O)CS)c(Cl)c1	10	9	-4	-2	-5	-1	.
Cc1ccc(S(=O)(=O)c2nc(Nc3ccccc3)sc2Cl)cc1	0	5	5	9	-1	0	.
CCOC(=O)[C@@]12CCC3=C1N(CCC3)C(=O)[C@H](CC(=O)NCc1cccs1)C2	1	.	.	3	.	.	.
COc1ccc(C(=O)N/N=C/c2sc(=O)n(Cc3cccc(C(=O)O)c3)c2Cl)cc1	10	.	2	17	3	0	.
O=C1/C(=C/c2ccco2)SC(=S)N1CCC(=O)N1CCCCC1CCO (stereo not given)	26*	.	-1	25	-10	-1	1
CCOC(=O)C1CCN(C(=O)c2ccccc2)c2scc(-c3ccccc3)c2C1=O (stereo not given)	0	.	2	2	5	-1	.
Cc1cc(C2=NNC(=NC3CC3)SC2)c(C)n1-c1ccccc1F	36*	0	5	8	-6	-14	14
